Source: PubChem BioAssay (Tox21)
Inconclusive results are not listed. Calls of active or inactive are those of the source. Calls come from the whole dose curve; as a rule, active = well fitted curve in the direction sought with a large enough effect in the repeat runs; inconclusive = weak or mixed curves; inactive = no such curve, though single readings can be large; an effect the other way counts as inactive or inconclusive.

Experiments:
[1] = qHTS RealTime-Glo MT Cell Viability Assay in HepG2 cells - 40 hour (AID 1224870); note: nearly all actives have a fitted effect of over 50% in size; note: potency is the fitted concentration of half-maximal effect
Outline: (§1)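 HepG2 cells mixed with RealTime-Glo MT reagents (NanoLuc plus cell-permeant prosubstrate) were seeded at 600 cells/well, incubated 5 h at 37 C/5% CO2, then pinned with compounds in DMSO; nonlytic luminescence tracked viability during 40 h treatment.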

[2] = A CellTox Green Cytotoxicity Assay to monitor cytotoxicity in HEK293 cells - 40 hour (AID 1224871); note: nearly all actives have a fitted effect of over 45% in size; note: potency is the fitted concentration of half-maximal effect
Outline: (§2)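 Each value comes from one timepoint of a single continuous run in which HEK293 cells with CellTox Green were exposed to compound for up to 40 h at 37 C, dye fluorescence rising with cell death.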

[3] = qHTS RealTime-Glo MT Cell Viability Assay in HEK293 cells - 16 hour (AID 1224872); note: nearly all actives have a fitted effect of over 50% in size; note: potency is the fitted concentration of half-maximal effect
Outline: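 Reads taken at 0, 8, 16, 24, 32 and 40 h from the same wells. HEK293 cells (600/well) carried RealTime-Glo reagents from seeding, with compound added after a 5 h settle at 37 C.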

[4] = qHTS RealTime-Glo MT Cell Viability Assay in HepG2 cells - 8 hour (AID 1224873); note: nearly all actives have a fitted effect of over 55% in size
Outline: as §1

[5] = A CellTox Green Cytotoxicity Assay to monitor cytotoxicity in HEK293 cells - 24 hour (AID 1224875); note: nearly all actives have a fitted effect of over 45% in size; note: potency is the fitted concentration of half-maximal effect
Outline: as §2

[6] = A CellTox Green Cytotoxicity Assay to monitor cytotoxicity in HepG2 cells - 16 hour (AID 1224876); note: nearly all actives have a fitted effect of over 45% in size; note: potency is the fitted concentration of half-maximal effect
Outline: (§3)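 Continuous culture of HepG2 cells with a membrane-impermeant DNA dye; rising fluorescence marks dead cells. Compound exposure lasted up to 40 h at 37 C, with reads every 8 h from 0 h.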

[7] = qHTS RealTime-Glo MT Cell Viability Assay in HepG2 cells - 32 hour (AID 1224877); note: nearly all actives have a fitted effect of over 55% in size; note: potency is the fitted concentration of half-maximal effect
Outline: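 HepG2 suspension premixed with RealTime-Glo reagents is plated at 600 cells per well and left 5 h at 37 C/5% CO2. Compounds in DMSO then go in, and bioluminescence reflecting viable cell number is recorded over 40 h.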

[8] = A CellTox Green Cytotoxicity Assay to monitor cytotoxicity in HepG2 cells - 24 hour (AID 1224878); note: nearly all actives have a fitted effect of over 45% in size; note: potency is the fitted concentration of half-maximal effect
Outline: as §3

[9] = A CellTox Green Cytotoxicity Assay to monitor cytotoxicity in HepG2 cells - 40 hour (AID 1224879); note: nearly all actives have a fitted effect of over 40% in size; note: potency is the fitted concentration of half-maximal effect
Outline: as §3

[10] = qHTS RealTime-Glo MT Cell Viability Assay in HEK293 cells - 40 hour (AID 1224874); details: RealTime-Glo luminescence; max response: stronger effect = lower value; note: nearly all actives have a fitted effect of over 50% in size; note: potency is the fitted concentration of half-maximal effect
Outline: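 qHTS format; HEK293 cells with NanoLuc/prosubstrate reagent, 37 C/5% CO2 for 5 h pre-dosing; compounds 23 nL in DMSO; luminescence at each time point reflects viable cells.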
% is set by controls: 0 for no effect and ±100 for the full control effect.

O=c1[nH]c2ccc(Cl)cc2o1
inactive: Potency [1] | Potency [2] | Potency [3] | Potency [4] | Potency [5] | Potency [6] | Potency [7] | Potency [8] | Potency [9]

Cc1cc(C)c(N)cc1C
inactive: Potency [1] | Potency [2] | Potency [3] | Potency [4] | Potency [5] | Potency [6] | Potency [7] | Potency [8] | Potency [9]

CN1C(=O)c2ccccc2C1=O
inactive: Potency [1] | Potency [2] | Potency [3] | Potency [4] | Potency [5] | Potency [6] | Potency [7] | Potency [8] | Potency [9]

O=C1c2ccccc2C(=O)N1CCc1noc(-c2ccc(CN3CCCCCC3)s2)n1
inactive: Potency [1] | Potency [5] | Potency [7]
active: Potency [2] 40 µM | Potency [3] 22.5 µM | Potency [6] 20.1 µM | Potency [8] 31.8 µM | Potency [9] 35.7 µM

C[C@@H]1CN(CCCn2c3ccccc3c3ccccc32)C[C@H](C)N1
active: Potency [1] 23.9 µM | Potency [2] 23.9 µM | Potency [3] 26.8 µM | Potency [10] 23.9 µM | Potency [5] 23.9 µM | Potency [6] 26.8 µM | Potency [7] 23.9 µM | Potency [8] 26.8 µM | Potency [9] 23.9 µM

CC(=O)OCC(=O)NCCCOc1cccc(CN2CCCCC2)c1
inactive: Potency [1] | Potency [2] | Potency [3] | Potency [4] | Potency [5] | Potency [6] | Potency [7] | Potency [8] | Potency [9]

CCC(C)(C)OC
inactive: Potency [1] | Potency [2] | Potency [3] | Potency [4] | Potency [5] | Potency [6] | Potency [7] | Potency [8] | Potency [9]

O=C(Nc1cccc2c(=O)cc(-c3nn[nH]n3)oc12)c1ccc(OCCCCc2ccccc2)cc1
inactive: Potency [1] | Potency [2] | Potency [3] | Potency [4] | max response [10] -0.852% | Potency [5] | Potency [7]

Cc1cc(C)cc(N)c1
inactive: Potency [1] | Potency [2] | Potency [3] | Potency [4] | Potency [5] | Potency [6] | Potency [7] | Potency [8] | Potency [9]

CC(C)=CCC/C(C)=C/CC/C(C)=C/C(=O)OCC(=O)[C@@]1(O)CC[C@H]2[C@@H]3CCC4=CC(=O)C=C[C@]4(C)[C@H]3[C@@H](O)C[C@@]21C
inactive: Potency [1] | Potency [2] | Potency [5] | Potency [6] | Potency [8] | Potency [9]
active: Potency [3] 5.35 µM | Potency [10] 4.25 µM

O=[N+]([O-])c1ccc(Nc2ccc(Nc3ccccc3)c(S(=O)(=O)O)c2)c([N+](=O)[O-])c1
inactive: Potency [1] | Potency [2] | Potency [3] | Potency [4] | Potency [5] | Potency [6] | Potency [7] | Potency [8] | Potency [9]

O=C1c2ccccc2C(=O)C1c1nc2ccccc2c(Br)c1O
inactive: Potency [1] | Potency [2] | Potency [3] | Potency [4] | max response [10] 21.2% | Potency [5] | Potency [7]
active: Potency [9] 4.9 µM

CCOC(=O)c1ccc(O)c(O)c1
inactive: Potency [1] | Potency [2] | Potency [3] | Potency [4] | max response [10] -21.6% | Potency [5] | Potency [7] | Potency [8] | Potency [9]

Nc1nc2ccc([N+](=O)[O-])cc2s1
inactive: Potency [1] | Potency [2] | Potency [3] | Potency [4] | Potency [5] | Potency [7]
active: Potency [6] 49 µM | Potency [8] 43.6 µM | Potency [9] 43.6 µM

Nc1ccc(N=Nc2ccccc2)c(N)c1
inactive: Potency [1] | Potency [2] | Potency [5] | Potency [6] | Potency [7] | Potency [8] | Potency [9]
active: Potency [3] 42.7 µM | Potency [10] 38.1 µM

CCC(C)COC(=O)CC(C)C (stereo unspecified)
active: Potency [8] 54.9 µM | Potency [9] 49 µM
inactive: Potency [1] | Potency [2] | Potency [3] | Potency [4] | Potency [5] | Potency [7]

O=[N+]([O-])c1cc(C2CCCCC2)c(O)c([N+](=O)[O-])c1
inactive: Potency [2] | Potency [5] | Potency [6]
active: Potency [1] 48.9 µM | Potency [3] 27.5 µM | Potency [10] 12.3 µM

C=C(C)[C@@H]1CCC2=CCC[C@@H](C)[C@]2(C)C1
inactive: Potency [1] | Potency [2] | Potency [3] | Potency [4] | Potency [5] | Potency [7]

CS(=O)(=O)c1ccc(-c2cn3ccccc3n2)cc1
inactive: Potency [1] | Potency [2] | Potency [3] | Potency [5] | Potency [6] | Potency [7]

Oc1cccc(Nc2ccccc2)c1
inactive: Potency [1] | Potency [2] | Potency [4] | Potency [5] | Potency [6] | Potency [7] | Potency [8] | Potency [9]
active: Potency [3] 22.8 µM

Oc1c(I)cc(I)c2cccnc12
inactive: Potency [1] | Potency [2] | Potency [3] | Potency [4] | Potency [5] | Potency [6] | Potency [7] | Potency [8] | Potency [9]

O=C(OCC(O)CO)c1ccccc1Nc1ccnc2cc(Cl)ccc12 (stereo unspecified)
active: Potency [3] 8.49 µM | Potency [10] 8.49 µM
inactive: Potency [1] | Potency [2] | Potency [4] | Potency [5] | Potency [8] | Potency [9]

CCCCCC#CC(=O)OC
inactive: Potency [1] | Potency [2] | Potency [3] | Potency [5] | Potency [6] | Potency [7] | Potency [8] | Potency [9]

CC(C)(C)C(=O)C(=O)O
inactive: Potency [1] | Potency [2] | Potency [3] | Potency [4] | max response [10] 0.984% | Potency [6] | Potency [7] | Potency [8]

CC=C(Cl)Cl
inactive: Potency [1] | Potency [2] | Potency [3] | Potency [4] | Potency [6] | Potency [7] | Potency [8] | Potency [9]

CC(=O)N/N=C/c1ccc([N+](=O)[O-])o1
inactive: Potency [1] | Potency [2] | Potency [4] | max response [10] 8% | Potency [5] | Potency [6] | Potency [7] | Potency [8]

CC(C)Nc1cccnc1N1CCN(C(=O)c2cc3cc(NS(C)(=O)=O)ccc3[nH]2)CC1
inactive: Potency [1] | Potency [2] | Potency [3] | Potency [4] | Potency [5] | Potency [6] | Potency [7] | Potency [8] | Potency [9]

CCCC(=O)C(=O)O
inactive: Potency [1] | Potency [2] | Potency [3] | Potency [4] | Potency [5] | Potency [6] | Potency [7] | Potency [8] | Potency [9]

CC(CC1c2ccccc2CCc2ccccc21)CN(C)C (stereo unspecified)
inactive: Potency [1] | Potency [2] | Potency [3] | Potency [4] | Potency [5] | Potency [6] | Potency [7]

CNC(=O)c1cnn(-c2nc(N)c3ncn([C@@H]4O[C@H](CO)[C@@H](O)[C@H]4O)c3n2)c1
inactive: Potency [1] | Potency [2] | Potency [3] | Potency [4] | Potency [5] | Potency [6] | Potency [7] | Potency [8] | Potency [9]

Clc1cc(Cl)nc(Cl)n1
inactive: Potency [1] | Potency [2] | Potency [3] | Potency [4] | Potency [5] | Potency [6] | Potency [7] | Potency [8] | Potency [9]

O=Cc1c2ccccc2c(Cl)c2ccccc12
inactive: Potency [1] | Potency [2] | Potency [3] | Potency [4] | Potency [5] | Potency [6] | Potency [7] | Potency [8] | Potency [9]
